Assay results published in PubChem BioAssay (NCI).
Compounds without any hit were thinned out: in the full panel of roughly 83,000, 20% have a hit.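 For each line, cells grew in 96-well plates with the test compound present at a single concentration for 48 hours.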 Calls of active or inactive are those of the source. How the source made its calls: active means growth percent below 10; inactive means the rest.

Each compound was assayed on MDA-MB-468 breast (assay: NCI-60 one-dose screen, 48 h (100 = growth as untreated, 0 = no growth, -100 = all killed)). Conditions: 10 µM unless noted.

SMILES | growth
COc1cc(/C=C2\C=C(c3ccc(F)cc3)N(Cc3ccccc3)C2=O)cc(OC)c1OC | 49.9% (inactive)
Nc1cc(F)ccc1NC(=O)c1ccc(NC(=O)C/C=C/c2cccnc2)cc1 | 40.1% (inactive)
O=C(CCl)N1c2ccccc2Sc2ccc3ccccc3c21 | -76.1% (active)
CN(C)c1ccc(Nc2cc(-c3cccc(OC(F)(F)F)c3)nc3ccc(N4CCCC4)cc23)cc1 | -48.1% (active)
CCc1ccc(CCC(=O)Nc2ncc(Cc3ccc(Cl)cc3)s2)o1 | 0.812% (active)
CCOC(=O)C(CCCCC(NC(C)=O)(C(=O)OCC)C(=O)OCC)(NC(C)=O)C(=O)OCC | 107% (inactive)
COC(=O)C12C3C(=O)N(c4ccc(OC)cc4)C(=O)C3C(c3cn(-c4ccccc4)nc3C)N1[C@H](c1cn(-c3ccccc3)nc1C)[C@@H]1C(=O)N(c3ccc(OC)cc3)C(=O)[C@@H]12 (stereo partly drawn) | 97.4% (inactive)
COc1cc(Cn2ncc3ccc(NC(=O)c4cc5ccccc5oc4=N)cc32)cc(OC)c1OC | 36.8% (inactive)
